Values joined by “and” are separate entries in the source; they are usually repeats but may differ in a detail not shown here. Equal entries are not always repeated. Inconclusive results are not listed. A number with no mark means an inactive call. Active and inactive are the calls of the source. Calls come from the whole dose curve; as a rule, active = well fitted activation curve with a large enough effect in the repeat runs; inconclusive = weak or mixed curves; inactive = flat fitted curve, though single readings scatter.
test: A CellTox Green Cytotoxicity Assay to monitor cytotoxicity in HEK293 cells - 32 hour (AID 1224881); conditions: CellTox Green fluorescence; series mostly up to 76.8 µM; note: nearly all actives have a fitted effect of over 40% in size
From the text: National Center for Advancing Translational Sciences [NCATS]
NIH Chemical Genomics Center [NCGC]
U.S. Environmental Protection Agency [EPA]
National Institutes of Environmental Health Sciences [NIEHS]
National Toxicology Program [NTP]
Cell-based models are critical for drug discovery. Determining the natural cytotoxic effects resulting from test compounds is an essential research activity. A CellTox Green Cytotoxicity Assay to monitor cytotoxicity in real time of continues cell culture during 40 hours of the compound treatment was used to screen Tox21 10K library compounds in Hek293 cells. CellTox Green Cytotoxicity Assay is a nonlytic, homogeneous, biofluorescent method to measure cytotoxicity in cell culture after experimental manipulation. The assay system uses a proprietary asymmetric cyanine dye that is excluded from viable cells but preferentially stains the dead cell's DNA. […] Viable cells produce no appreciable increases in fluorescence. Therefore, the fluorescence signal produced by the binding interaction with dead cell DNA is proportional to cytotoxicity.
The mixture of Hek293 cell suspension and reagents were dispensed at 600cells/6 ul/well in 1536-well tissue culture treated black solid bottom plates using a Multidrop dispenser. After the assay plates were incubated at a 37 C/5% CO2 incubator for 5 hours, 23 nL of compounds dissolved in DMSO, positive and negative controls was transferred to the assay plate by a pintool work station. The plates were incubated at 37 C for 40 hours. The fluorescence intensity were measured at 0h, 8h, 16h, 24h, 32h and 40h time points using ViewLux plate reader during compound treatment.
% is set by controls: 0 for no effect and ±100 for the full control effect; potency is the fitted concentration of half-maximal effect.

Row | Compound | Potency | cytotoxicity increase
1 | O=S(=O)(C(Cl)(Cl)Cl)C(Cl)(Cl)Cl | 19.5 µM (active) | –
2 | CC1COC(Cn2cncn2)(c2ccc(Oc3ccc(Cl)cc3)cc2Cl)O1 (stereo not given) | inactive | –
3 | O=C(c1ccccc1)C(Cl)Cl | 34.7 µM (active) | –
4 | Cc1ccc(N(SC(F)(Cl)Cl)S(=O)(=O)N(C)C)cc1 | 5.49 µM (active) | –
5 | OCC(c1ccc(Cl)cc1)c1ccc(Cl)cc1 | 38.9 µM (active) | –
6 | COc1cc(OC)c(OC)cc1C=O | inactive | –
7 | OC(Cc1ccccc1Cl)(Cn1[nH]cnc1=S)C1(Cl)CC1 (stereo not given) | inactive | –
8 | ClC1=C(Cl)[C@]2(Cl)[C@@H]3[C@@H](Cl)[C@H]4O[C@H]4[C@@H]3C1(Cl)C2(Cl)Cl | 54.9 µM (active) | –
9 | Cc1ccc2nc3sc(=O)sc3nc2c1 | – | -11.5% [at 15.8 µM]
10 | O=[N+]([O-])c1c(Cl)c(Cl)cc(Cl)c1Cl | 43.6 µM (active) | –
11 | CCOC(=O)C(O)(c1ccc(Cl)cc1)c1ccc(Cl)cc1 | 44.1 µM (active) | –
12 | Nc1ccc([N+](=O)[O-])cc1 | 38.9 µM (active) | –
13 | Oc1c(I)cc(I)cc1I | inactive | –
14 | COc1ccc(C(c2ccc(OC)cc2)C(Cl)(Cl)Cl)cc1 | inactive | –
15 | CCN(CC)C(=O)Cl | inactive | –
16 | C[C@]12CC[C@@H](O)C[C@@H]1CC[C@@H]1[C@@H]2CC[C@]2(C)C(=O)CC[C@@H]12 | 54.9 µM (active) | –
17 | N#Cc1cc([N+](=O)[O-])ccc1N | inactive | –
18 | Clc1ccccc1-c1ccccc1Cl | 31.4 µM (active) | –
19 | CN1CSC(=S)N(C)C1 | 6.13 µM (active) and 9.75 µM (active) | –
20 | O=C1C(I)=CC(=C(c2cc(I)c(O)c(I)c2)c2ccccc2C(=O)O)C=C1I | inactive | –
